Assay outcomes deposited in PubChem by National Center for Advancing Translational Sciences (NCATS).
FLuc modulator: qHTS profiling assay for firefly luciferase inhibitor/activator using purifed enzyme and Km concentrations of substrates (counterscreen for miR-21 project). Luciferin 4-monooxygenase (Photinus pyralis), P08659. purified FLuc, Km substrates, luminescence inhibition. Potency, µM (highest dose often 57.5 µM), for the others: at the highest dose activity change, negative = inhibition, actives largely listed as inhibitors. actives 6.9% (n = 360,000). AID 588342, 2011;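 also: plate controls were vehicle for no effect and reference inhibitor for full effect; nearly all actives have a fitted effect of over 55% in size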
Target sequence (P08659 whole entry, looked up): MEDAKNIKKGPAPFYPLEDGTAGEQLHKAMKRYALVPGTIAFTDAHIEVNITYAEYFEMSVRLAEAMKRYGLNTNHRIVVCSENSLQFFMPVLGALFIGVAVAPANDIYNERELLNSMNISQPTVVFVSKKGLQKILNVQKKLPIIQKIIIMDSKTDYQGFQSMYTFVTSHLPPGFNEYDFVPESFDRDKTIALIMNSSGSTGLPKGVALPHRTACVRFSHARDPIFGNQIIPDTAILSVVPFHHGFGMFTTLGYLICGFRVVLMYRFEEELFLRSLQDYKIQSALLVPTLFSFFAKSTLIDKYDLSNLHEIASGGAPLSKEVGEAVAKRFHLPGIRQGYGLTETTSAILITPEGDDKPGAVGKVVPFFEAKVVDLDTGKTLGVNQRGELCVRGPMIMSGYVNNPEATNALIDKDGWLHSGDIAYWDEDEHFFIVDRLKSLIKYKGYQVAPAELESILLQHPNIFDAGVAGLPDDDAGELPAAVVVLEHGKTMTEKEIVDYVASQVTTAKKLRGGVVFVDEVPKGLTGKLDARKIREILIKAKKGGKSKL
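Biochemical qHTS of compounds, final roughly 60 µM downward over six points, against 10 nM purified firefly luciferase using Km concentrations of substrates (10 uM D-luciferin, 10 uM ATP) in Tris acetate pH 7.5 buffer; luminescence output.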
ELG1 genotoxic: qHTS screen for small molecules that induce genotoxicity in human embryonic kidney (HEK293T) cells expressing luciferase-tagged ELG1; AID 504466, 2011; Potency, µM (top dose mostly 46 µM), inactives show top-dose activity change, positive = activation, usual class: activators; HEK293T ELG1-luciferase reporter, luminescence, 16 h; actives 1.3% (n = 330,000); also: % of control where 0% means no effect; nearly all actives have a fitted effect of over 60% in size
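Cells (2,000/well) expressing the ELG1-luciferase fusion are dosed by pin tool and kept 16 hr at 37 °C, 5% CO2. Signal comes from ONE-Glo luciferase reagent after 30 min at room temperature.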
NPC1 promoter act: qHTS Assay for NPC1 Promoter Activators. actives 2.4% (n = 320,000). Potency, µM (doses to about 9.22 µM), for inactives: at the highest dose activation, actives largely listed as activators. AID 485313, 2010. Huh7 NPC1 promoter luciferase reporter, 24 h; also: % of control where 0% means no effect; nearly all actives have a fitted effect of over 60% in size
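Luciferase expression driven by the NPC1 promoter was measured in stably transfected Huh7 cells after a 24 h compound incubation, using a luciferase reagent and a luminescence read.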
Rab9 prom act: qHTS Assay for Rab9 Promoter Activators | actives 2.8% (n = 320,000) | AID 485297, 2010 | Huh7 Rab9 promoter-luciferase reporter, luminescence, 24 h | Potency, µM (top dose mostly 9.22 µM), inactives show at the highest dose activation, negative = inhibition, usual class: activators; also: % of control where 0% means no effect; nearly all actives have a fitted effect of over 60% in size
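Luminescence from Amplite-detected luciferase (10 minutes, ambient) reports Rab9 promoter activation. Before that, stable Rab9-luciferase Huh7 cells (1500/well, reduced-serum OP-MEM I plus 10% FBS) were exposed to compound for 24 hours at 37C.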
SMN2 splice enh: qHTS Assay for Enhancers of SMN2 Splice Variant Expression. HEK293 SMN2-luciferase splicing reporter, luminescence, 30-36 h. Potency, µM (titrated, usually from 46.1 µM), inactives show at the highest dose activity change, positive = activation, actives largely listed as activators. actives 2.8% (n = 210,000). AID 1458, 2008; also: % of control where 0% means no effect; nearly all actives have a fitted effect of over 55% in size
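HEK293 cells carry an SMN2 […]–luciferase reporter in which exon 7 inclusion puts luciferase in frame. Cells were plated 10-12 h before compound addition, then incubated 30-36 h at 37C. ONE-Glo luminescence was read; sodium butyrate at 4.5 mM final served as control.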
KinaseGlo FLuc: Counterscreen for Luciferase (Kinase-Glo TM) Inhibition; Luciferin 4-monooxygenase (Photuris pensylvanica), Q27757; Kinase-Glo luciferase, ATP luminescence, 8 min; Potency, µM (titrated, usually from 38.3 µM), inactives show top-dose activity change, negative = inhibition, usual class: inhibitors; actives 0.28% (n = 200,000); also: % is scaled to controls: 0 for no effect and ±100 for the full control effect; nearly all actives have a fitted effect of over 60% in size
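Substrate mix (final 50 mM imidazole pH 7.2, 50 mM KCl, 7 mM MgCl2, 10 uM ATP, 0.01% Tween 20, 0.05% BSA) plus pin-tool compound, then Kinase-Glo detection mix; 8 min ambient, luminescence read.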
Numbers without * were called inactive; [ ] = dose if it differs, or a comment. Shown are actives, neighbours in structure and some others; about 7.4% of the full set was active somewhere. Calls follow the shape of the dose curve; as a rule, active = well fitted curve in the direction sought with a large enough effect; inconclusive = small, poorly fitted or top-dose-only effect, or another doubt; inactive = no such curve, though single readings can be large; an effect the other way counts as inactive or inconclusive. Potency is read from the fitted curve at half-maximal effect.

CC1=C(C(=O)OCc2ccc(C)cc2)C(c2ccccc2C(F)(F)F)CC(=O)N1 (stereo not given) was read as FLuc modulator 0% and SMN2 splice enh 1%.
Screening CCOC(=O)C1=C(O)/C(=C\c2cc(C)n(-c3ccccc3F)c2C)N=C1C returned FLuc modulator 0.6µM*, ELG1 genotoxic -6%, NPC1 promoter act 16%, Rab9 prom act 11%, SMN2 splice enh -35% and KinaseGlo FLuc -2%.
For O=C1NC(=S)S/C1=C\c1coc2ccc(O)cc2c1=O the results were FLuc modulator 19µM*, ELG1 genotoxic 10%, NPC1 promoter act 14% and Rab9 prom act 9%.
For C=C(C(=O)OC)C(NC(=O)OC)c1ccccc1 (stereo not given) the results were SMN2 splice enh -3% and KinaseGlo FLuc 2%.
For Cc1ccc(-c2nn3c(=O)cc(CN4CCN(C(=O)c5ccc(C(C)(C)C)cc5)CC4)nc3s2)cc1 the results were FLuc modulator 0%.
For COc1cccc(CNC(=O)CN2C(=O)COc3ccc(S(=O)(=O)Nc4ccccc4)cc32)c1 the results were FLuc modulator -17%.
`O=C(Nc1cccc(-c2nc3ncccc3o2)c1)c1cc2ccccc2o1` gave FLuc modulator 8.5µM*, ELG1 genotoxic -2%, NPC1 promoter act inconclusive, Rab9 prom act inconclusive, SMN2 splice enh 1% and KinaseGlo FLuc 4%.
`Cc1ccc(NC(=O)c2ccc3c(c2)CCN3S(C)(=O)=O)cc1C` gave FLuc modulator 15µM*, ELG1 genotoxic 9%, NPC1 promoter act 2.5µM* and Rab9 prom act 4µM*.
Screening CSc1ccccc1NC(=O)Nc1ccc(F)c(Cl)c1 returned FLuc modulator 12µM*, ELG1 genotoxic 2%, NPC1 promoter act 16%, Rab9 prom act 15%, SMN2 splice enh 6% and KinaseGlo FLuc -10%.
For Cc1cc(C)c2c(CC(=O)Nc3c(C(=O)c4ccc(F)cc4)oc4ccccc34)coc2c1 the results were FLuc modulator -2% and SMN2 splice enh 20%.
For CCCS(=O)(=O)Nc1cccc(-c2ccc3nnc(C)n3n2)c1 the results were FLuc modulator 1%, ELG1 genotoxic inconclusive, NPC1 promoter act -9%, Rab9 prom act -1%, SMN2 splice enh 16µM* and KinaseGlo FLuc 0%.
Screening COc1ccc(COc2ccc3c(C)cc(=O)oc3c2)cc1 returned FLuc modulator 5.4µM*, ELG1 genotoxic 9.2µM*, NPC1 promoter act 2.2µM* and Rab9 prom act inconclusive.
Cc1nn(-c2ccc(N3CCCC3)nn2)c(C)c1CCC(=O)N1CCN(c2ccccc2F)CC1 was read as FLuc modulator -11%.
Screening O=C(NCCCN1CCN(c2ccc(F)cc2)CC1)Nc1ccccc1Cl returned FLuc modulator -7% and SMN2 splice enh 1%.
O=C(O)c1ccc(/C=C(\c2nc3ccccc3[nH]2)c2nc3ccccc3s2)cc1 was read as FLuc modulator 15µM*, ELG1 genotoxic -7%, NPC1 promoter act 2% and Rab9 prom act -1%.
`CC1(C)Cc2c(sc(NC(=O)Nc3ccccc3)c2C(N)=O)CO1` gave FLuc modulator 12µM*, ELG1 genotoxic inconclusive, NPC1 promoter act 4.5µM* and Rab9 prom act 1.3µM*.
`O=C(NCNC(=O)c1ccccc1)c1ccccc1` gave FLuc modulator 7%, ELG1 genotoxic 1%, NPC1 promoter act 5%, Rab9 prom act -3%, SMN2 splice enh -2% and KinaseGlo FLuc -3%.
For CCOC(=O)N1N=C(c2ccccc2)CC1(O)C(C)(F)F (stereo not given) the results were FLuc modulator 6%, ELG1 genotoxic 0%, NPC1 promoter act -4%, Rab9 prom act -5%, SMN2 splice enh 8% and KinaseGlo FLuc -1%.
`C/C(=N/Nc1nc(C)cc(-c2ccccc2)n1)c1ccco1` gave FLuc modulator 15µM*, ELG1 genotoxic -5%, NPC1 promoter act inconclusive, Rab9 prom act inconclusive, SMN2 splice enh 16% and KinaseGlo FLuc -6%.
Screening CN(C)c1ccc(/C=N/OC(=O)Nc2ccccc2Cl)cc1 returned FLuc modulator 24µM*, ELG1 genotoxic 10%, NPC1 promoter act 5% and Rab9 prom act 29%.
CC(C)CS(=O)(=O)C1=NSC2=NC(=O)/C(=C\c3ccc(OC(=O)c4ccco4)cc3)C(=N)N21 was read as FLuc modulator inconclusive, ELG1 genotoxic 1%, NPC1 promoter act 9% and Rab9 prom act 2%.
For CC(C)(C)Nc1nc(Cl)nc(Nc2ccccc2)n1 the results were FLuc modulator 7.6µM*, ELG1 genotoxic inconclusive, NPC1 promoter act inconclusive and Rab9 prom act inconclusive.
`CC(C)(C)c1ccc(/C=C/C(=O)N2CCN(c3ncccn3)CC2)cc1` gave FLuc modulator 24µM*, ELG1 genotoxic -3%, NPC1 promoter act -3%, Rab9 prom act -3%, SMN2 splice enh -4% and KinaseGlo FLuc -1%.
`O=C(CS(=O)(=O)c1cccc2nsnc12)N1CCN(c2ccc(F)cc2)CC1` gave FLuc modulator -1%.
`CCn1nnc(NC(=O)c2cccnc2)n1` gave FLuc modulator 5%, ELG1 genotoxic 1%, NPC1 promoter act 1%, Rab9 prom act 0%, SMN2 splice enh 14% and KinaseGlo FLuc 2%.
`Cc1cccc(C(=O)N2CCNC(=O)C2CC(=O)Nc2ccc(F)cc2)c1` (stereo not given) gave FLuc modulator 0% and SMN2 splice enh -4%.
Cc1ccc(C(=O)Nc2ccc3c(c2)OCO3)cc1Cl was read as FLuc modulator 2.4µM*, ELG1 genotoxic 4.6µM*, NPC1 promoter act 0.89µM* and Rab9 prom act 2.5µM*.
COc1ccccc1NC(=O)COc1ccc2c(c1)OCO2 was read as FLuc modulator 15µM*, ELG1 genotoxic inconclusive, NPC1 promoter act inconclusive and Rab9 prom act -39%.
`Cc1ccc2c(c1)-c1nc(-c3ccccc3)cc(-c3ccccc3)c1CO2` gave FLuc modulator -1% and SMN2 splice enh -9%.
`Cc1csc(NC(=O)C2CCCC2)n1` gave FLuc modulator -25%, ELG1 genotoxic inconclusive, NPC1 promoter act 18%, Rab9 prom act 23%, SMN2 splice enh 28% and KinaseGlo FLuc -1%.
